High-throughput results from PubChem.
In the library only some 28% were active in any assay of this set; here they are far more common.
CYP2C19 inh = human CYP2C19 inhibition; P33261; CYP2C19 Supersomes, luciferin-H EGE luminescence, 30 min; inhibition, % at 5 µM; actives 21% (n = 96,000); AID 778;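 active means CYP2C19 inhibition above a set limit at 5 µM in the primary screen, cut at about 50% in these data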;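 further: plate controls were negative control wells for no effect and 2.5 mM tranylcypromine positive control for full effect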
Target sequence (P33261 whole entry, looked up): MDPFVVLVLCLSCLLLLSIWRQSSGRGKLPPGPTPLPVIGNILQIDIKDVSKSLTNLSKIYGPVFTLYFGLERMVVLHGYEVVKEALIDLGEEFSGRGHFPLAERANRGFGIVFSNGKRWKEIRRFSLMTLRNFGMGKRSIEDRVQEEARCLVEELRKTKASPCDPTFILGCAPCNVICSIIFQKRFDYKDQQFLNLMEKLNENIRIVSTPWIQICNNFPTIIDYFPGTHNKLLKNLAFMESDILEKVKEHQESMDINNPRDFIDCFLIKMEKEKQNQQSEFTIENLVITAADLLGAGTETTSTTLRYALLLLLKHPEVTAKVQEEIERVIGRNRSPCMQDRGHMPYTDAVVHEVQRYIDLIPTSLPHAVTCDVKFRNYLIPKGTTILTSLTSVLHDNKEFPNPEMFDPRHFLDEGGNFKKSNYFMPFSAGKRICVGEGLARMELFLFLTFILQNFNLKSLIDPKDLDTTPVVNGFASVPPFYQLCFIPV
CYP2C9 act = activators of human CYP2C9; P11712; recombinant CYP2C9, luciferin-H conversion, luminescence; hits give high values; factor 1 = untreated enzyme, 0 = blocked; activation factor at 5 µM; actives 1.4% (n = 96,000);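 active means activation factor of 2 or more for CYP2C9 at a 5 µM dose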;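 further: 0 = sulfaphenazole-blocked wells and 1 = vehicle-only wells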
CYP2C9 inh = inhibitors of human CYP2C9; actives 20% (n = 96,000); P11712; CYP2C9 Supersomes, luciferin-H conversion, luminescence; inhibition, % at 5 µM;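 active means blocking of liver enzyme CYP2C9 beyond about 50% at 5 µM, limit read from the data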
Pyk2 oligo antag = antagonists of human Pyk2 oligomerization; Q14289; Q293 cells, Pyk2 FERM NanoBiT luminescence; hits give low values; z-score (the deposit names both 25 µM and 10 µM); actives 0.83% (n = 99,000); AID 1347419;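 active means Z-score of -3 or lower, scaled per plate to the spread of control and sample wells; inactive means z-score above -3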;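 further: negative z-score means lost luminescence so less FERM oligomerization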
CYP2C19 act = increases human CYP2C19 enzyme activity; P33261; recombinant CYP2C19, luciferin-H EGE luminescence; hits give high values; 0 = fully inhibited enzyme, 1 = untreated enzyme; 96,000 tested, under 10 active; AID 1025; activation factor at 5 µM;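 active means activation factor of at least 2 at 5 µM in the primary screen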;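 further: 0 = wells with 2.5 mM tranylcypromine and 1 = vehicle-only wells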
The depositor's hits bear a star; x = no result shown.

SMILES	CYP2C19 inh	CYP2C9 act	CYP2C9 inh	Pyk2 oligo antag	CYP2C19 act
Cc1cc(C)c(Cc2c(C)nc3c(C(=O)NCc4ccco4)cnn3c2C)c(C)c1	8	0.2	78*	0.11	0.9
CC(=O)NCCc1csc(-c2ccccc2)n1	x	x	x	0.75	x
Cc1c(C(=O)Nc2ccccc2-c2ccccc2)cccc1[N+](=O)[O-]	80*	0.8	23	0.19	0.2
Clc1ccc(-c2nc3ncccn3c2Nc2ccc3c(c2)OCCO3)cc1	-9	1.1	-9	-0.4	1.1
COc1cc2c3c(c1)C1(C(=O)N3C(C)(C)C=C2C)C(C#N)=C(N)Oc2cc(C)oc(=O)c21 (stereo not drawn)	55*	0.7	27	-1.4	0.4
Cc1nnsc1NC(=O)OCC(C)(C)C	2	1.2	-19	0.44	1
CCOC(=O)c1ccccc1NCN1C(=O)CSC1=O	-7	1.2	-19	-0.29	1.1
COc1ccc(OC)c(NC(=O)C2C3C=CC(C3)C2C(=O)NCc2ccccn2)c1 (stereo not drawn)	29	0.9	14	-0.33	0.7
COc1ccc(NC(=O)CN2CCC(C(N)=O)CC2)cc1	-13	1.2	-25	2.1	1.1
CCOc1cc(/C=N/NC(N)=O)cc(Br)c1OCC(=O)Nc1cccc2ccccc12	7	0.9	7	-1.2	0.9
CCN(CC)S(=O)(=O)c1cccc(NC(=O)C2SC(=Nc3ccc(C)cc3C)C(C(=O)NC(C)COC)=C2N)c1 (stereo not drawn)	4	0.2	83*	-0.74	1
COC(=O)C(C)Sc1nnc2n(-c3cccc(C)c3)c(=O)c3c4c(sc3n12)CCCC4 (stereo not drawn)	-14	1.1	-13	x	1.1
Cc1[nH]c2ccccc2c1C(=O)COC(=O)C1CC(=O)N(Cc2ccccc2)C1 (stereo not drawn)	78*	0.3	67*	-0.27	0.2
Cc1ccc(NC(=O)COC(=O)C2CC2C)c(S(=O)(=O)N2CCCCC2)c1 (stereo not drawn)	74*	0.5	51*	0.48	0.3
O=C(c1ccccc1F)N1CCN=C1SCc1cccnc1	82*	0.5	50	x	0.2
COc1cc(N=c2ssnc2Cl)cc(OC)c1	48	0	100*	-0.71	0.5
COc1ccc(-c2nc(C#N)c(NCc3ccccc3Cl)o2)cc1	-19	1.1	-11	-1.2	1.2
CC(C)CC(c1nnnn1C1CCCCC1)N1CCN(c2ncccn2)CC1 (stereo not drawn)	88*	0	96*	-0.45	0.1
COc1cc(-c2nnc3sc(C4CCCCC4)nn23)cc(OC)c1OC	75*	0.2	77*	-1.2	0.3
Cc1nc2c(c(=O)n1Cc1ccccc1Cl)c1nc3ccccc3nc1n2Cc1ccco1	4	0.5	52*	x	1
CCOC(=O)c1[nH]c2ccc(F)cc2c1NC(=O)CN1CCN(C/C=C/c2ccccc2)CC1	52*	0.4	59*	0.12	0.5
N#Cc1ccc2ccn(CC(=O)NC3CCCCCC3)c2c1	58*	0.7	27	-0.35	0.4
CCCCCOC(=O)c1c(N)n(CCOC)c2nc3ccccc3nc12	28	0.5	48	-0.16	0.7
CCC(C)NC(=O)c1ccc(COc2ccccc2Cl)cc1 (stereo not drawn)	12	0.9	7	-0.76	0.9
Cc1ccc(-n2c(CNc3ccc(F)cc3)nnc2SCC(N)=O)cc1	10	0.9	15	0.28	0.9
SMILES	CYP2C19 inh	CYP2C9 act	CYP2C9 inh	Pyk2 oligo antag	CYP2C19 act
CCOC(=O)C(C)c1ccc2cc(OC)ccc2c1 (stereo not drawn)	52*	1.3	-28	0	0.5
O=C(NC12CC3CC(CC(C3)C1)C2)N1CCC(n2nnc3ccccc32)CC1	78*	0.9	6	0.9	0.2
Cc1csc(Sc2ccc([N+](=O)[O-])cc2C(=O)OCC(=O)NC2CCCC(C)C2C)n1 (stereo not drawn)	58*	0.5	50*	0.02	0.4
COc1ccc(NC(=O)CN(C)S(=O)(=O)c2cccs2)cc1	44	0.5	49	-0.16	0.6
O=C(CSc1nc2ccccc2n1CCc1ccccc1)NC1CCS(=O)(=O)C1 (stereo not drawn)	96*	0	99*	0.76	0
Cc1cccc(C)c1OCCCCc1c(C)n[nH]c1C	60*	0.3	70*	0.08	0.4
Cc1cc2cc(CN(CC3CCCO3)C(=O)c3cnccn3)c(=O)[nH]c2cc1C (stereo not drawn)	11	0.8	18	-0.11	0.9
CCn1c(SCC(=O)c2cccs2)nnc1-c1cccs1	98*	0.5	45	0.92	0
CC(=O)Cc1nsc(NC(=O)c2ccc(COc3ccccc3)o2)n1	19	0.4	57*	-0.69	0.8
N#Cc1ccc(NC(=O)N2CCC(c3nc4c(nnn4Cc4cccc(Cl)c4)c(=O)[nH]3)CC2)cc1	16	0.5	47	-0.23	0.8
O=C(CSc1nnc(-c2ccc(Br)cc2)o1)N1CCN(C(=O)c2ccco2)CC1	8	0.9	11	0.73	0.9
COC(=O)c1ccccc1NC(=O)C1CCCN(S(C)(=O)=O)C1 (stereo not drawn)	7	1.3	-30	-0.29	0.9
CC(C)(C)CC(=O)NC(=S)Nc1ccccc1C(F)(F)F	41	0.5	52*	-0.88	0.6
CCC(C)(C)n1nnnc1CN1CCC(c2nc3ccc(C)cc3[nH]2)CC1	47	0.3	66*	0.07	0.5
NC(=O)c1c(NC(NC(=O)c2ccco2)C(=O)c2ccc(Cl)cc2)sc2c1CCCC2 (stereo not drawn)	-1	0.6	43	-0.04	1
O=S(=O)(Nc1ccc(F)cc1)c1ccc(NC(=S)Nc2ccccc2)cc1	57*	0.1	86*	1.4	0.4
Cc1ccc(-c2nnc(N3CCCCC3)c3ccccc23)cc1S(=O)(=O)N1CCN(C)CC1	15	0.4	58*	-0.48	0.9
CC(C)(C)C1CCc2c(sc(N)c2C(N)=O)C1 (stereo not drawn)	63*	0.5	47	0.01	0.4
COc1ccc(Cl)cc1N(CC(=O)N1CCN(Cc2ccccc2)CC1)S(C)(=O)=O	55*	0.9	12	-0.23	0.5
COc1ccc(NC(=O)C(C)NS(=O)(=O)c2ccccc2)cc1Cl (stereo not drawn)	87*	0.7	34	0.73	0.1
Cc1ccc(C(NC(N)=O)c2ccccc2)cc1 (stereo not drawn)	97*	0.4	63*	0.21	0
OCC1CCCN1C(=S)Nc1ccccc1 (stereo not drawn)	27	1.1	-9	0.36	0.7
CCOC(=O)/C(N=Nc1ccc(Cl)cc1)=C(/O)c1ccc([N+](=O)[O-])cc1	-4	1	0	0.64	1
CC(C)COC(=O)c1cc(=O)[nH]c2ccccc12	-2	1.2	-23	-0.94	1
O=C1Nc2ccccc2/C1=C\c1cccn1-c1ccc(OC(F)(F)F)cc1	11	0.1	87*	-2.2	0.9
O=S(=O)(c1ccccc1)N1CCN(Cc2ccccc2C(F)(F)F)CC1	94*	0.2	83*	-1.5	0.1
CC1(c2ccc3noc(-c4ccc(F)cc4)c3c2)OCCO1	69*	0.9	14	0.12	0.3
CC(=O)OC1CCC2(C)C(COc3ccc4ccc(=O)oc4c3)C(C)(O)CCC2C1(C)C (stereo not drawn)	21	0.5	53*	-3.3*	0.8
COc1ccc(OC)c(NC(=O)CSc2nnnn2-c2ccccc2F)c1	22	1.1	-14	-1.8	0.8
